Our source for the PBM binding z-score values is the supplement of paper PMC6555819.

For the assay, the system named is VDR:RXRa (NR concentration 270 nM, RXRa partner concentration 90 nM). In words: PBM binding z-score (relative to random genomic background probes); higher = stronger binding; sequences stand for … in GC…GCGATTGACAGCGTAGAATGAAGG
How it is done:
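Protein-binding microarray (Agilent 4x180K custom design, double-stranded 60-nt probes: 5' GC cap, 34-nt variable region, 24-nt constant primer region; full probe sequence given). Purified or IVT nuclear receptor:RXRα heterodimers (3:1 NR:RXRα, mostly 270:90 nM) or homodimers were incubated for 1 h in PBS with 2% milk and no ligand, then detected with Alexa488 antibodies. Fluorescence from o1-orientation probes (~5 replicates averaged) was converted to z-scores against 500 random hg19 background probes. Variable regions are seed direct-repeat (DR0–DR5) sites, all their single-nucleotide variants and half-site ablations.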
Take CCTACTGGGCCAAAGGTCAATGATTCCAATGCTC: the PBM binding z-score was 4.04.

Consider CGTCCAAGGTCAGAAAGGTCAGTGAATGCCGAGT, for which the PBM binding z-score is 6.33.

As to CGAACGAGGGCATGTGTTGATAGCAAATGCCGAT, the PBM binding z-score is 0.931.

Sequence GCTAGCAGGCCATTAGGGTCACTCAATGACGGGC displayed a PBM binding z-score of 4.6.

Consider ATCTCTAGGTAGGACTCAGTTCAGTGAAGAACGC, for which the PBM binding z-score amounted to 0.756.

In turn, TTACCAACGTGAAGGTCGTTGATCCCTCTGTAGA showed a PBM binding z-score of 1.09.

GTACCAAGGTGGATAGGTCGTTGATGAGTAGGCG returned a PBM binding z-score of -0.168.

As for CAAACTAGGTCCAAGGTCAAAGTCGAGCCAACCA, the PBM binding z-score is 4.04.

On to GGAACGAGGGCAAAGCTGATAGCATCTGTCGACG, for which the PBM binding z-score was 0.367.

GCTTACGGGTCGAAGGTTATAGCATGAATAGAAT: the PBM binding z-score came to 2.02.

Sequence TTACCAAGGTGAAAGGTCGTTGACGCACGCCTTG showed a PBM binding z-score of 3.29.

As for ATCTCTAGGTAACAAGTTCAGTGACAGAGAGGAC, the PBM binding z-score came to 1.97.

Turning to ATCTCTAGGTAAGACTCAGTGCAGTGAAGAACGC, the PBM binding z-score is -0.0962.

With CCTAGTTGGTCAGGAGGTCGCACACCGGATATGA, the PBM binding z-score was 1.41.

The sequence CAGCCTAGGTCAGGGTCAGTATAGGAGGAACGTT displayed a PBM binding z-score of 2.7.

The sequence ACTAGCAGGCCAAGGGTCATTCAAGATTAGTCCG registered a PBM binding z-score of 3.49.

Consider CATACAGTGTCAGCTAGGCCAGAGTAGGGACGGC, for which the PBM binding z-score is -0.152.

In turn, TGAAAGAGGTTAAAGATCAGGGAACGTGGCGTCG came in with a PBM binding z-score of 1.82.

Sequence ATAATGAGGTTAAGATCAGGGAAACAGAATACAT showed a PBM binding z-score of 1.6.

The sequence TCTATTAGTTGATTAGGTCAACCGAAACAGCGGA came in with a PBM binding z-score of 1.94.

TCTCGGAGGATACGAAGGTCAGAGCTTTCCAGAG displayed a PBM binding z-score of 0.765.

ATCTCTAGGTAACCAGGTTCAGTGAATGCCGAAC registered a PBM binding z-score of 4.05.

In turn, ACAGACATGTGATGAAGGTAACTCAGGCTATCAT had a PBM binding z-score of -0.214.

Turning to GCGAGTTGGTCAGTAAAAGGTCACACACCGGTCG, the PBM binding z-score was determined as 4.33.

Regarding AGTCAAAGTTCACTAGGTAACGTAGGATTCAGCT, the PBM binding z-score worked out at 3.71.

Regarding CCTATTAGGTGACCATAAGGGCAACCGAAGCTCG, the PBM binding z-score worked out at 0.646.

GGAACGAGGGCATTCAAGTTGATAGCATGGCGAT: the PBM binding z-score worked out at 3.02.

AGAGTGAGGTTATTAAGATCAGGGAATTGCGGTC gave a PBM binding z-score of 2.49.

Consider TCTTGTAGATCAAAGGTTAAGGAAGCCGAAGCCT, for which the PBM binding z-score amounted to 1.59.

Consider CCTACTGGTCCATCAGGTCATTGATATCAACGTT, for which the PBM binding z-score came out at 2.46.

CCTGTTAGGTCAATGGTCAGCTAAAGCAGCTCGC came in with a PBM binding z-score of 1.54.

Sequence TCTTGTAGATCAGCGGGTTAAGAAAGCTGGCCAA came in with a PBM binding z-score of 0.539.

As for TCGAGTAGGTTAGTGGGGGCATTCAGCCAACATA, the PBM binding z-score turned out to be 5.48.

For CGTCCAAGGTCAATGCTAGGGCAGTGAAAGCATT, the PBM binding z-score worked out at 3.92.

On to TCATAAAGGTAAAAGGTGAAAGTCGGTGTGGTAA, for which the PBM binding z-score turned out to be 1.89.

Sequence TCGTGTAGGTTACCAATGGGGCATTCAGCTTTCT had a PBM binding z-score of 0.608.

In the case of ACAGACAGGTGGTGAAGGTAACTCAGGCTATCAT, the PBM binding z-score is -0.0297.

TCTTGTAGATCAGCAGGTTATGAAAGCTGGCCAA registered a PBM binding z-score of 0.359.

In turn, CCTACTGGGCCACAAAGGTCATTGATGCCGATAA showed a PBM binding z-score of 5.28.

As to AGAATGACGTTATTAAGATCAGGGAATTGCGGTC, the PBM binding z-score was -0.00436.
